{"source": "the OligoGym collection"}
{"biological_target": "CD27", "experiment": "pooled miR-30 sensor sort-seq; sequence = guide strand", "conditions": "shRNA"}
{"sequence": "TCTATGCTGGTCACAGTCCTTC", "sensor-assay potency score (higher = more potent)": -0.827}
{"sequence": "TGCAAGGATCACACTGAGCAGC", "sensor-assay potency score (higher = more potent)": -1.06}
{"sequence": "TAGCATGTGGGTCTTTCGCAGC", "sensor-assay potency score (higher = more potent)": -0.998}
{"sequence": "TTGGAAGAGGATCACACTCGGT", "sensor-assay potency score (higher = more potent)": -0.746}
{"sequence": "ATCTATATTTCCTTCGTTGATG", "sensor-assay potency score (higher = more potent)": -1.32}
{"sequence": "TATATTTCCTTCGTTGATGGAG", "sensor-assay potency score (higher = more potent)": -0.211}
{"biological_target": "CD300E", "experiment": "pooled miR-30 sensor sort-seq; sequence = guide strand", "conditions": "shRNA"}
{"sequence": "TTGTACATGCTCTCATACTGAC", "sensor-assay potency score (higher = more potent)": -0.406}
{"sequence": "ACTGTCTGAATTTTGCACCAGT", "sensor-assay potency score (higher = more potent)": -0.28}
{"sequence": "TTGGGGTTGTAATTGCTGGGGA", "sensor-assay potency score (higher = more potent)": -0.0469}
{"sequence": "TTGGTCTCCACAATGCTCTCAC", "sensor-assay potency score (higher = more potent)": 0.408}
{"sequence": "ATACTGACACCACACTGTCAGA", "sensor-assay potency score (higher = more potent)": -1.71}
{"sequence": "TCACATGACGTGTCGTACTGTC", "sensor-assay potency score (higher = more potent)": 0.205}
{"sequence": "TTTTGGGTCAACACCTCCCCGG", "sensor-assay potency score (higher = more potent)": -0.887}
{"sequence": "TTTGGGTCAACACCTCCCCGGT", "sensor-assay potency score (higher = more potent)": -1.29}
{"sequence": "ATGACGTGTCGTACTGTCCTCG", "sensor-assay potency score (higher = more potent)": -0.632}
{"sequence": "TGAATTTTGGGTCAACACCTCC", "sensor-assay potency score (higher = more potent)": -1.03}
{"sequence": "ATCATCTTCATTGAGGTTCTGC", "sensor-assay potency score (higher = more potent)": 0.407}
{"sequence": "TGGTCTCTGATGGACACGCGGC", "sensor-assay potency score (higher = more potent)": -1.67}
{"biological_target": "CD300LG", "experiment": "pooled miR-30 sensor sort-seq; sequence = guide strand", "conditions": "shRNA"}
{"sequence": "TTCCTGCACCAGTACTTCCGGT", "sensor-assay potency score (higher = more potent)": -1.16}
{"sequence": "TCTTCTGCATAGATGGTGCCAG", "sensor-assay potency score (higher = more potent)": -0.529}
{"sequence": "TCCTGCACCAGTACTTCCGGTG", "sensor-assay potency score (higher = more potent)": -1.28}
{"sequence": "TTCTACTTTTCTCTCTAGCCAC", "sensor-assay potency score (higher = more potent)": -0.61}
{"sequence": "TTCTTCTTCTGCATAGATGGTG", "sensor-assay potency score (higher = more potent)": -0.287}
{"sequence": "TCTGTGTTAGACACCTACGTGC", "sensor-assay potency score (higher = more potent)": 0.23}
{"sequence": "TTGGTGTCGCAGACAGAGCAGA", "sensor-assay potency score (higher = more potent)": -1.29}
{"sequence": "TTCCCTGTAGGTGCACTGCAGG", "sensor-assay potency score (higher = more potent)": -0.985}
{"sequence": "TAGATGGTGCCAGAGCAGCGAG", "sensor-assay potency score (higher = more potent)": -1.7}
{"sequence": "TATCCCTGCAATGTGCACCTGA", "sensor-assay potency score (higher = more potent)": 0.23}
{"sequence": "TTTTCTTCATCATTTTTCCAAA", "sensor-assay potency score (higher = more potent)": -1.26}
{"sequence": "TCTTCTTCTGCATAGATGGTGC", "sensor-assay potency score (higher = more potent)": -0.808}
{"biological_target": "CD320", "experiment": "pooled miR-30 sensor sort-seq; sequence = guide strand", "conditions": "shRNA"}
{"sequence": "TTCTGTTCTGACAGCAGCAGGG", "sensor-assay potency score (higher = more potent)": -0.457}
{"sequence": "AATGCAGTCATCGCTCAGCGTG", "sensor-assay potency score (higher = more potent)": -1.16}
{"sequence": "TCTGTTCTGACAGCAGCAGGGA", "sensor-assay potency score (higher = more potent)": -0.673}
{"sequence": "TCCACAGCCGAGCTCGTCGCTG", "sensor-assay potency score (higher = more potent)": -1.78}
{"sequence": "TCATCGCTGCCATCGCTGCAGT", "sensor-assay potency score (higher = more potent)": -1.32}
{"sequence": "TTGCGCAGTTTCTTGTCAGTTC", "sensor-assay potency score (higher = more potent)": -0.101}
{"sequence": "TCGCTGCAGTCCAAGTCCCTGT", "sensor-assay potency score (higher = more potent)": -1.39}
{"sequence": "ATGCAGTCATCGCTCAGCGTGC", "sensor-assay potency score (higher = more potent)": -1.64}
{"sequence": "TAGTCCGAGGCCGAGCAGCAGC", "sensor-assay potency score (higher = more potent)": -1.57}
{"sequence": "TTCCGGGAGGATCTCATTGGTT", "sensor-assay potency score (higher = more potent)": -1.44}
